Measurements: ChEMBL document CHEMBL3988442, “University of Dundee, Small-Polar-MMV Screening Library” (2021)
Out of some 69,000 compounds screened, about 50 (0.07%) showed an effect of 50% or more. The sample as a whole holds a higher share of strong results than the screen did.

biological target: Lysine--tRNA ligase (Plasmodium falciparum (isolate 3D7)) (UniProt Q8IDJ8); experiment: Pf-KRS-1 (Lysyl-RNA Synthetase-1, KRS-1, cytosolic KRS) from Plasmodium falciparum. Inhibitor assay, 384 well plate, luminescence read.; assay type: functional; set-up: scale not given: in the data most compounds retested in dose-response had high values; conditions: 30 µM
Sequence (Q8IDJ8 1-583): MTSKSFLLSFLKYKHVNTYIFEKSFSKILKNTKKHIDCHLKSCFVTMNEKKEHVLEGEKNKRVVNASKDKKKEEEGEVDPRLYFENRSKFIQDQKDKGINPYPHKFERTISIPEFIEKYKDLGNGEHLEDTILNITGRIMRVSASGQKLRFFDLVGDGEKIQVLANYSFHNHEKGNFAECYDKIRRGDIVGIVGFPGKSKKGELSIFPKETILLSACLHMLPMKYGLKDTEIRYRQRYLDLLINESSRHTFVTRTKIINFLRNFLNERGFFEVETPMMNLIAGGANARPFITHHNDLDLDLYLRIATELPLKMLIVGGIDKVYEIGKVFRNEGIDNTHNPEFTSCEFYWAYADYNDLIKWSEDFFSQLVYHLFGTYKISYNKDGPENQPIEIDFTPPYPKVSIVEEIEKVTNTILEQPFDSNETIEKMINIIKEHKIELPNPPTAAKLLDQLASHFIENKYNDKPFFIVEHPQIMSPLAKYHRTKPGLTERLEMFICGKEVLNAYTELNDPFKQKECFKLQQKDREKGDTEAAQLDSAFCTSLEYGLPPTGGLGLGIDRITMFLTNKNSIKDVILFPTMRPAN

| Compound | Percent Effect [%] |
| --- | --- |
| CCCn1cc(NC(=O)c2ccncc2)ccc1=O | 36.1 |
| Cn1cc(NC(=O)N2CCCC2c2cccnc2)ccc1=O (stereo unspecified) | 4.14 |
| CCOCC1CN(Cc2ccc(F)cc2)Cc2nn(CC3CC3)cc21 (stereo unspecified) | 3.6 |
| CCCN(C(=O)c1cnccn1)c1nc2c(s1)CCc1c-2cnn1C | 10.8 |
| CCN(Cc1cccc(F)c1)c1ccc2nnnn2n1 | 50.8 |
| COCc1nc2cc(NCc3sc(C)nc3C)ccc2o1 | 58.6 |
| CCc1ncc2c(n1)CN(CC1CCCCO1)CC2 (stereo unspecified) | 17.1 |
| COc1cccc(C2SCC(=O)Nc3ccsc32)c1OC (stereo unspecified) | 1.9 |
| c1cnc(N2CC[C@@H]3CN(Cc4ccncc4)CCO[C@@H]3C2)nc1 | 4.97 |
| COCc1cnc2n1CCN(C(=O)c1ccc3ccccc3n1)C2C (stereo unspecified) | 10.7 |
| CNc1nc2c(s1)C(c1c(Cl)cccc1Cl)CC(=O)N2 (stereo unspecified) | 35.2 |
| COc1ccc(OC)c(C2CC(=O)Nc3nc(N4CCOCC4)sc32)c1 (stereo unspecified) | 84.5 |
| COc1ccc(CC(=O)N2CC[C@@H]3CN(C)S(=O)(=O)[C@@H]3CC2)cc1 | 3.63 |
| CCCn1cc(NC(=O)c2ccc(S(C)(=O)=O)cc2)ccc1=O | 79.3 |
| CCCn1cc(NC(=O)c2ccc(N(C)CC)cc2)ccc1=O | 6.21 |
| COCc1nc2cc(NCc3scnc3C)ccc2o1 | 13.6 |
| Cn1nc2c(cc1=O)CN(Cc1nc(-c3ccco3)no1)CC2 | 5.02 |
| CNC(=O)[C@@H]1C[C@H]2CN(Cc3csc(C)n3)C[C@H]2N1C(C)C | 4.1 |
| Cn1ncc2c1NC(=O)CC2c1ccccc1Cl (stereo unspecified) | 6.28 |
| COc1cccc(-c2ncc(CN3C[C@@H]4CC[C@H](C3)N(C)C4=O)s2)c1 | -4.12 |
| O=C([C@H]1CN(Cc2cccnc2)C[C@H]2OCC[C@@H]12)N1CCCO1 | 2.79 |
| Cc1c(Cl)cccc1S(=O)(=O)N1C[C@@H]2CC[C@H](C1)N(C)C2=O | 3.71 |
| Cc1ccsc1C1CC(=O)Nc2c1cnn2C(C)C (stereo unspecified) | 3.08 |
| CC(NC(=O)C1=NN(C)C(=O)CC1)c1ccc(Cl)cc1Cl (stereo unspecified) | 57.8 |

| Compound | Percent Effect [%] |
| --- | --- |
| Cn1ncc2c1NC(=O)CC2c1c(F)cccc1Cl (stereo unspecified) | 2.46 |
| c1cnc2c(-c3nccn3C[C@@H]3CCCN4CCCC[C@H]34)cccc2c1 | 1.5 |
| COCCN(C(=O)c1cnccn1)c1nc2c(s1)CCc1c-2cnn1C | 8.73 |
| O=C([C@@H]1CCO[C@@H]2CCN(Cc3ccc(F)cc3)C[C@H]21)N1CCCCO1 | 4.98 |
| COc1ccc(OC)c(C2SCC(=O)Nc3n[nH]cc32)c1 (stereo unspecified) | 4.67 |
| Cn1cc(NC(=O)N2CCC(CN3CCCC3)CC2)ccc1=O | 0.985 |
| Cc1ncc2c(n1)CN(CC1CCCCO1)CC2 (stereo unspecified) | 76.2 |
| COc1cccc(C2CC(=O)Nc3nc(N4CCCCC4)sc32)c1OC (stereo unspecified) | 84.4 |
| O=C(c1ccc[nH]1)N1C[C@H](OCc2ccccn2)[C@H]2COC[C@H]21 | -1.37 |
| CCC(=O)N1CCN(C(=O)c2ccc(COC)o2)[C@H]2CS(=O)(=O)C[C@H]21 | 1.62 |
| CO[C@H]1CC[C@H]2[C@H]1OCCN2Cc1ccc(F)c(F)c1 | -6.11 |
| N#Cc1cc2c(=O)n(CC(O)C(F)(F)F)ccc2[nH]c1=O (stereo unspecified) | 27.3 |
| CCCN(C(=O)c1cnc(C)cn1)c1nc2c(s1)CCc1c-2cnn1C | 40.4 |
| O=c1[nH]c2c(c(=O)n1C1CCCCC1)CCC2NCCc1ccccc1 (stereo unspecified) | 55.6 |
| CN1CCC(N2Cc3nc(N)ncc3C2=O)CC1 | 2.22 |
| Cc1ccc(S(=O)(=O)N2C[C@@H]3C[C@@H](NC(=O)C(C)(C)C)[C@@H]3C2)cc1 | 6.48 |
| Cc1cccc(-c2noc(CN3CCc4nn(C)c(=O)cc4C3)n2)c1 | 68.9 |
| COCCNC(=O)[C@H]1C[C@@H]2CCN(CCc3ccccc3)C[C@@H]2O1 | 1.68 |
| CC(C)SCCn1ccc2[nH]c(=O)c(C#N)cc2c1=O | 48.5 |
| O=C1CC(c2ccccc2F)c2c(n3ccsc3nc2=O)N1 (stereo unspecified) | 6.5 |
| COc1ccc(CNC(=O)Nc2ccc(CN3CCOC3=O)cc2)cc1 | 0.788 |
| O=c1c(CN2CCOCC2)coc2ccc(Cl)cc12 | 28.3 |
| COc1cccc(CN2C[C@H]3CCNCC[C@H]3S2(=O)=O)c1 | -2.39 |
| CC(C)CN1Cc2nc(N3CCC(O)CC3)ncc2C1=O | 4.55 |

| Compound | Percent Effect [%] |
| --- | --- |
| COCCN1C[C@H]2CCC[C@@H](CNc3ncccn3)[C@H]2C1 | 5 |
| COCCN1CCO[C@H]2CN(Cc3cccc(C)n3)C[C@H]21 | 2.71 |
| O=C(c1cscn1)N1CC[C@@H]2[C@@H]1CCN2C1CCOCC1 | 1.62 |
| CCn1ncnc1C1CC(=O)NCc2nc(N3CCCC3)sc21 (stereo unspecified) | 2.27 |
| CNc1nc2c(s1)C(c1cc(Cl)ccc1F)CC(=O)N2 (stereo unspecified) | 44.9 |
| COc1ccc(C2CC(=O)Nc3nc(N4CCOCC4)sc32)c(OC)c1 (stereo unspecified) | 86.4 |
| CNc1nc2c(s1)C(c1ccc(Cl)cc1Cl)CC(=O)N2 (stereo unspecified) | 47.4 |
| Cn1cc(NC(=O)N2CCC(c3ccccc3)CC2)ccc1=O | 45.4 |
| O=C(c1ccc(=O)[nH]n1)N1CCCC1C1CCCC1 (stereo unspecified) | 9.62 |
| Cc1ccc(S(=O)(=O)N2C[C@@H]3CCN[C@@H]3C2)cc1 | 2.57 |
| CCOCC1CN(Cc2ccc(OC)cc2)Cc2nn(CC3CC3)cc21 (stereo unspecified) | 60.3 |
| O=C(NCC1CC1)[C@@H]1CC[C@@H]2[C@@H](CCN2Cc2ccco2)O1 | -0.532 |
| CO[C@@H]1CCN(S(=O)(=O)c2cccnc2)[C@@H]2CN(CC3CC3)C[C@@H]21 | 4.3 |
| CS(=O)(=O)N1C[C@@H]2COC[C@@H](CC(=O)N3CCCCO3)[C@@H]2C1 | -2.78 |
| O=C1CC[C@]2(CC[C@@H](NCc3ccc4c(c3)OCO4)CC2)N1 | -2.96 |
| Cn1nc2c(cc1=O)CN(CC1CCCCO1)CC2 (stereo unspecified) | 50.5 |
| CCn1nc2c(cc1=O)CN(CC1CCCCO1)CC2 (stereo unspecified) | -3.92 |
| CCCN1CCN(C(=O)c2cc3ccccc3cn2)[C@H]2CS(=O)(=O)C[C@H]21 | 4.93 |
| COc1cccc(CN2C[C@@H]3COC[C@]3(CNC(=O)C3CC3)C2)c1 | 4.5 |
| CCC1CCC(CNC(=O)c2c[nH]c(=O)c(Cl)c2)CC1 (stereo unspecified) | 67.6 |
| O=C(N1CCCO1)[C@@]12CCO[C@@H]1CCN(Cc1ccccc1)C2 | 4.7 |
| Cc1noc(C)c1CN1CC[C@H]2[C@H]1CCN2CC1CCOCC1 | 59 |
| CNc1nc2c(s1)C(c1ccccc1Cl)CC(=O)N2 (stereo unspecified) | 84.5 |
| CC(O)(CNc1ccc(Cl)c(C#N)n1)c1ccccc1 (stereo unspecified) | 8.49 |

| Compound | Percent Effect [%] |
| --- | --- |
| O=C([C@H]1COC[C@H]2CN(c3ccncn3)C[C@H]21)N1CCCC1 | -3.71 |
| CSCC[C@H]1CN2CCC[C@H]2CN1Cc1coc2ccc(C)cc2c1=O | -1.05 |
| COc1ccc(C2CCCN2c2nnc(C)s2)c(OC)c1 (stereo unspecified) | -1.09 |
| O=C(Nc1ccccc1)[C@H]1C[C@@H]2CN(S(=O)(=O)c3ccccc3)C[C@H]1O2 | 1.2 |
| COc1cccc(-c2n[nH]c3c2CN(C(=O)c2cc(C)n(C)n2)CC3)c1 | -1.18 |
| O=c1[nH]c2c(c(=O)n1C1CCCCC1)CCC2Nc1ccccc1Cl (stereo unspecified) | 61.5 |
| COC(=O)c1ccc2ccn(CC3CCCO3)c(=O)c2c1 (stereo unspecified) | 12.9 |
| Cc1noc([C@H]2CC[C@@H]3[C@@H](CCN3S(C)(=O)=O)O2)n1 | 4.83 |
| Fc1cccc(CCN(c2ccc3nnnn3n2)C2CC2)c1 | 5.52 |
| O=C(c1ccncc1)N1C[C@@H]2CC[C@H](C1)N(C(=O)C1CCCC1)C2 | -0.475 |
| COc1ncccc1C(=O)N1C[C@@H]2COC[C@]2(CN(C)C)C1 | -2.56 |
| CCOCC(=O)N1CC[C@@H]2O[C@@H](C)C[C@H]2C1 | 2.15 |
| COC[C@@]12CCO[C@@H]1CCN(Cc1ccccc1OC)C2 | 6.78 |
| CO[C@H]1CC[C@H]2[C@H]1OCCN2C(=O)CC1=CCCCC1 | 18.1 |
| COC[C@@]12CC[C@@H](N3CCOCC3)C[C@H]1CCN(c1nc(CO)cs1)C2 | 10.3 |
| CCCn1cc(NC(=O)c2ccc(S(=O)(=O)CC)cc2)ccc1=O | 78.9 |
| COc1ccc(OC)c(C2CCN(CC(C)(C)N3CCOCC3)C2)c1 (stereo unspecified) | 1.11 |
| Cc1cccc(NC2CCc3c2[nH]c(=O)n(C2CCCCC2)c3=O)c1C (stereo unspecified) | 32.2 |
| CNc1nc2c(s1)C(c1cccc(Cl)c1Cl)CC(=O)N2 (stereo unspecified) | 29.5 |
| CNc1nc2c(s1)C(c1ccc(F)cc1Cl)CC(=O)N2 (stereo unspecified) | 82 |
| CCC(Cn1ccc2[nH]c(=O)c(C#N)cc2c1=O)OC (stereo unspecified) | 34.1 |
| CCCn1cc(NC(=O)c2cccnc2O)ccc1=O | 10.4 |
| CC(C)C1CCCN1C(=O)Nc1ccc(=O)n(C)c1 (stereo unspecified) | 81 |
| Cc1ncncc1C(=O)N1C[C@H]2CC[C@@H]1CN(C(=O)c1ccncc1)C2 | 4.91 |

| Compound | Percent Effect [%] |
| --- | --- |
| Cc1cc(Br)c(O)c(-c2nc(N3CCOCC3)sc2C)c1 | 2.13 |
| c1coc(-c2nc3c(c(N4CCCN5CCC[C@H]5C4)n2)CCNCC3)c1 | 0.644 |
| CC/C=C(\C)CN1CCC(CNC(=O)c2c[nH]c(=O)c(Cl)c2)C1 (stereo unspecified) | -1.78 |
| Cn1cccc1C(=O)N1C[C@H](OCC2CCOCC2)[C@H]2COC[C@H]21 | 3.49 |
| Cc1cc(CN2CCc3cncnc3C2)no1 | 8.95 |
| CCCN(C(=O)c1ccccn1)c1nc2c(s1)CCc1c-2cnn1C | 50.4 |
| N#Cc1cccc(C(=O)Nc2ccc([C@@H](O)[C@H]3COCC(=O)N3)cc2)c1 | 5.33 |
| COCCN1CCC(CNC(=O)c2c[nH]c(=O)c(Cl)c2)CC1 | 2.11 |
| COCCN1CCO[C@@H]2CN(Cc3ccc(C)o3)C[C@@H]2C1 | 3.96 |
| O=C(N1CCCO1)[C@@]12CCO[C@@H]1CCN(Cc1cccnc1)C2 | 0.613 |
| O=C(Nc1cnccn1)[C@H]1C[C@H]2OCC[C@H]2N(c2ncc(F)cn2)C1 | 11.9 |
| COc1ccc(C2CC(=O)Nc3nc(N4CCOCC4)sc32)cc1 (stereo unspecified) | 82.2 |
| Cn1cc(NC(=O)N2CCC2c2ccccc2)ccc1=O (stereo unspecified) | 20.1 |
| CN1C[C@H]2CNC[C@@]2(C(=O)N2CCN(c3ncccc3C#N)CC2)C1 | 4.21 |
| COC(=O)c1ccc2ccn(CC3CCCCO3)c(=O)c2c1 (stereo unspecified) | 78.6 |
| CC(O)(CNc1ccc(Cl)c(C#N)n1)c1ccsc1 (stereo unspecified) | 59 |
| Cc1noc([C@]23COC[C@H]2CN(C(C)C)C3)n1 | 2.71 |
| CC(NC(=O)C1=NN(C)C(=O)CC1)c1ccc(Cl)cc1 (stereo unspecified) | 6.56 |
| Cc1ccoc1C(=O)N1CC[C@H]2OCC[C@@]2(COCc2ccncc2)C1 | 6.75 |
| Cn1cc(NC(=O)NCc2ccsc2)ccc1=O | 73.2 |
